Screening data: PubChem, National Center for Advancing Translational Sciences (NCATS)
Shown are actives, neighbours in structure and some others; about 10% of the full set was active somewhere.
GPT2 inh – Primary qHTS assay for inhibitors of Glutamate pyruvate transaminase 2 (GPT2) | Alanine aminotransferase 2 (Homo sapiens), Q8TD30 | Recombinant GPT2, coupled pyruvate oxidase/HRP Amplex Red fluorescence | actives 0.25% (n = 100,000) | Potency, µM (top dose mostly 57.7 µM), inactives show at the top dose activity change, negative = inhibition, most hits filed as inhibitors | AID 1671188, 2021; further: on the % scale 0 is the no-effect control and ±100 the full control effect; nearly all actives have a fitted effect of over 60% in size
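Recombinant GPT2 (10ng/uL) with 250uM a-KG and 2mM L-alanine, 30 min at room temperature, in HEPES pH 7.5 buffer. Pyruvate detected by pyruvate oxidase/HRP/Amplex Red fluorescence after 30 min in the dark; AOA (50uM) as positive control.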
FLuc inh – Firefly luciferase inhibition profiling of diverse chemical library using quantitative high-throughput screening. Luciferin 4-monooxygenase (Photinus pyralis), P08659. actives 2.5% (n = 76,000). Potency, µM (series often up to 115 µM), hits mostly inhibitors. purified P. pyralis luciferase, luminescence, biochemical; further: on the % scale 0 is the no-effect control and ±100 the full control effect; nearly all actives have a fitted effect of over 65% in size
Target sequence (P08659 whole entry, looked up): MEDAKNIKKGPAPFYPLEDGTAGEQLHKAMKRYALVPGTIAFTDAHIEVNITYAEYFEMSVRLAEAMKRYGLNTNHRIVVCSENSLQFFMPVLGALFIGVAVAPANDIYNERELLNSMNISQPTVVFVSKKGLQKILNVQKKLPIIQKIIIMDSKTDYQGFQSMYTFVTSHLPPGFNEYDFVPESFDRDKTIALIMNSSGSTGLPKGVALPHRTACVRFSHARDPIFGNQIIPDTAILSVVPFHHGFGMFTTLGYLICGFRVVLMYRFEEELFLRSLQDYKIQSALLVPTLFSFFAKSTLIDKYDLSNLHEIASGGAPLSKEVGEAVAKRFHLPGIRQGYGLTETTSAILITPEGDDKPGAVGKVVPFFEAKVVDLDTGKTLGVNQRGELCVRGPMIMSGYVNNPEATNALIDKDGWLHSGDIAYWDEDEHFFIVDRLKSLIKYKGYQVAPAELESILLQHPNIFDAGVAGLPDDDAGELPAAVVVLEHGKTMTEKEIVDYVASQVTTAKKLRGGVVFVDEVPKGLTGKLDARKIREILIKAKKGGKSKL
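FLuc 10nM, D-luciferin 10uM, ATP 10uM, Mg acetate 10mM, Tris acetate pH 7.5, Tween/BSA; cpd qHTS; enzyme added last; CCD luminescence.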
HEK293 tox – Cytotoxic Profiling in HEK 293 Cell Line of Diverse Libraries Using Quantitative High-Throughput Screening; AID 1345083, 2018; HEK 293 viability, ATP luminescence (CellTiter-Glo), 48-72 h; Potency, µM (doses to about 115 µM), without a hit: at the top dose activity change, negative = cytotoxicity, most hits filed as inhibitors; actives 6.6% (n = 94,000); further: on the % scale 0 is the no-effect control and ±100 the full control effect; nearly all actives have a fitted effect of over 60% in size
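qHTS cytotoxicity; HEK 293, 250 cells/well; compound pinned; 48 or 72 hr, 37 degree Celsius, 5% CO2, 95% humidity; CellTiter-Glo, 10 min RT; luminescence (ATP).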
NIH3T3 tox – Cytotoxic Profiling in NIH 3T3 Cell Line of Diverse Libraries Using Quantitative High-Throughput Screening. actives 4.3% (n = 94,000). NIH 3T3 viability, CellTiter-Glo ATP luminescence, 48-72 h. Potency, µM (highest dose often 96.7 µM), inactives show at the highest dose activity change, negative = cytotoxicity, hits mostly inhibitors; further: on the % scale 0 is the no-effect control and ±100 the full control effect; nearly all actives have a fitted effect of over 55% in size
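ATP-dependent luminescence (CellTiter-Glo) served as the viability signal for NIH 3T3 cells treated with compound for 48 or 72 hr at 37 °C.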
hNpr1 antagonist – Natriuretic polypeptide receptor (hNpr1) antagonism - Primary qHTS | Atrial natriuretic peptide receptor 1 (Homo sapiens), P16066 | Potency, µM (top dose mostly 46.3 µM), without a hit: at the highest dose activity change, negative = inhibition, usual class: inhibitors | actives 1.6% (n = 76,000) | HEK293 hNpr1 GloSensor cGMP, ANP-stimulated luminescence; calls by dose curve; further: on the % scale 0 is the no-effect control and ±100 the full control effect; nearly all actives have a fitted effect of over 60% in size
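Compound pre-incubated 30 min at room temperature on GloSensor-loaded HEK293 cells stably carrying hNpr1 and the pGS-40F cGMP biosensor. Stimulation uses hNppA at 0.1 nM final; luminescence is taken at baseline and 20 min post-agonist.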
NPR1 antag cnf – Natriuretic polypeptide receptor (hNpr1) antagonism - Confirmation. shares compounds with hNpr1 antagonist. Potency, µM (series often up to 57.6 µM), inactives show top-dose activity change, negative = inhibition, usual class: inhibitors. AID 1347044, 2019. HEK293 hNpr1 cGMP GloSensor luminescence, ANP-stimulated. actives 76% (n = 1,400); calls by dose curve; further: nearly all actives have a fitted effect of over 70% in size
Npr2 selectivity – Natriuretic polypeptide receptor (hNpr2) antagonism - Subtype selectivity assay | AID 1347046, 2019 | shares compounds with hNpr1 antagonist | HEK293 hNpr2 GloSensor cGMP luminescence, CNP-stimulated | Potency, µM (titrated, usually from 57.6 µM), inactives show at the top dose activity change, negative = inhibition, most hits filed as inhibitors | actives 67% (n = 1,400); calls by dose curve; further: nearly all actives have a fitted effect of over 70% in size
FLuc counter – Natriuretic polypeptide receptor (hNpr1) antagonism - Confirmation firefly luciferase (FLuc) inhibition counterscreen; shares compounds with hNpr1 antagonist; purified FLuc enzyme, luminescence, Km substrate; Potency, µM (top dose mostly 57.6 µM), for inactives: at the top dose activity change, negative = inhibition, hits mostly inhibitors; actives 0.7% (n = 1,400); further: 0% is about no effect
GloSensor ctrl – Natriuretic polypeptide receptor (hNpr1) antagonism - Counterscreen GloSensor control cell line. shares compounds with hNpr1 antagonist. HEK293 GloSensor cGMP, SNP-stimulated, luminescence. Potency, µM (highest dose often 57.6 µM), without a hit: at the highest dose activity change, negative = inhibition, hits mostly inhibitors. actives 69% (n = 1,400); calls by dose curve; further: on the % scale 0 is the no-effect control and ±100 the full control effect; nearly all actives have a fitted effect of over 70% in size
Starred values were filed as active, the others as inactive; i = inactive; u = inconclusive; x = no result shown; [ ] = dose if it differs, or a comment. Unless noted, the call rests on the fitted dose curve; in most records, active means well fitted curve in the direction sought with a large enough effect; inconclusive means small, poorly fitted or top-dose-only effect, or another doubt; inactive means no such curve, though single readings can be large; an effect the other way counts as inactive or inconclusive. Potency means the concentration at half of the fitted maximal effect.

SMILES	GPT2 inh	FLuc inh	HEK293 tox	NIH3T3 tox	hNpr1 antagonist	NPR1 antag cnf	Npr2 selectivity	FLuc counter	GloSensor ctrl
O=C(c1ccc(F)cc1)N1CCC(C(=O)N2CCCC(c3nc4ncccc4[nH]3)C2)CC1 (stereo not given)	i	x	i	-1.4%	x	x	x	x	x
O=C(Cc1cccc(Cl)c1)N1CCCC(C(=O)N2CCCC(c3nc4ccncc4[nH]3)C2)C1 (stereo not given)	i	x	u	u	x	x	x	x	x
O=C(c1cc(F)ccc1F)N1CCN(c2cc(-c3ccc(Cl)cc3)[nH]n2)CC1	i	i	35.5µM*	28.2µM*	u	27.3µM*	24.3µM*	0.7%	30.6µM*
O=C(Nc1ccc(Cl)cc1)N1Cc2[nH]cnc2C[C@H]1c1nc(-c2ccccc2)no1	2.9%[88.5 µM]	i	79.4µM*	31.6µM*	-21.8%[70.6 µM]	u	u	u	-26.3%[86.2 µM]
CCOc1cc2c(cn1)NCCN(Cc1ccncc1Cl)C2	-19.3%[88.5 µM]	i	u	u	35.5µM*	31.4µM*	u	3.6%[86.2 µM]	39.6µM*
CC(C)Cc1ccc(S(=O)(=O)N(C)CC2CCOCC2)cc1	-11.8%	i	u	-27.8%	10µM*	15.3µM*	13.7µM*	-0.1%	10.9µM*
CC(=O)Nc1ccc([S+](=O)([O-])N2CCCN(CCn3nc4n(c3=O)CCCC4)CC2)cc1	x	x	-3.3%	-20.7%	x	x	x	x	x
COc1ccc(NC(=O)Cn2c(N(C)Cc3ccccc3)nc(C)cc2=O)cc1	i	i	44.7µM*	u	11.2µM*	19.3µM*	u	-2.2%	15.3µM*
Cc1ccc(NC(=O)C2CCN(c3cc(C(F)(F)F)ncn3)CC2)cc1Cl	i	i	u	17.8µM*	10µM*	12.2µM*	19.3µM*	-1.4%	12.2µM*
Cc1ncsc1C(=O)N1CCNc2cnc(Nc3cccc(F)c3)nc2C1	i	i	u	u	14.1µM*	12.5µM*	17.7µM*	-1.3%[86.2 µM]	11.1µM*
CCCC1=Nc2cc(C(=O)NCCc3ccc(OC)c(OC)c3)ccc2Sc2ccccc21	i	i	u	u	u	u	u	1.3%	u
CC(C)c1cc(C(=O)NC2CCN(c3ncccc3C#N)CC2)n(C)n1	-1.8%	i	u	u	7.08µM*	8.62µM*	12.2µM*	0.9%	7.69µM*
CN(C)C(=O)c1ccc(CC2CCN(C(=O)CC3CCCCC3)CC2)cc1	i	i	35.5µM*	u	11.2µM*	15.3µM*	19.3µM*	3.0%	15.3µM*
Cc1nsc(NC(=O)NC23CC4CC(C2)CC(C(C)C)(C4)C3)n1	-2.6%	i	31.6µM*	u	12.6µM*	30.6µM*	27.3µM*	-6.4%	u
O=C(CN1CCCc2nc(-c3ccncc3)ncc2C1=O)NCCN1CCOCC1	i	i	-4.3%	-0.7%	-21.1%	x	x	x	x
CCOc1ccccc1C(=O)NC1CCN(c2cc(-c3ccccc3)[nH]n2)C1 (stereo not given)	u	i	u	u	1.8%	x	x	x	x
CC(=O)N1CCc2cc(S(=O)(=O)CCC(=O)N3CCC(CCOc4ccccc4)C3)ccc21 (stereo not given)	i	i	-16.9%	-19.9%	10µM*	27.3µM*	u	2.6%	u
O=c1[nH]ccn1C1CCN([S+](=O)([O-])c2cccc(C(F)(F)F)c2)CC1	i	x	-19.4%	u	x	x	x	x	x
COCC1CN(C2CCC2)CC12CCN(Cc1ccc(OC)c(OC)c1)CC2 (stereo not given)	i	i	u	u	-10.0%	x	x	x	x
CCOC(=O)C1(Cc2ccc(Cl)cc2)CCN(Cc2ccc(OC)cc2O)CC1	-11.1%	i	u	u	u	x	x	x	x
Cc1ccc(C(=O)N2CCC3(CC2)CC(=O)Nc2ccccc2O3)cc1	-3.0%	x	u	-17.7%	x	24.1µM*	24.1µM*	0.7%	15.2µM*
CCOC(=O)C1CCN(C(=O)c2nc3sccn3c2-c2cccc(C(F)(F)F)c2)CC1	i	x	i	-6.0%	x	x	x	x	x
CC(=O)N1CCCN(Cc2ccc3c(c2)OCO3)c2ccccc21	-2.7%	i	u	u	4.1%	x	x	x	x
COc1ccc(-c2noc(CC3CCN(C(=O)Cc4ccccc4Cl)CC3)n2)cc1	0.9%	i	u	u	10µM*	17.2µM*	21.7µM*	0.8%	19.3µM*
CC(=O)NCc1nnc2n1C(C(=O)Nc1cccc(Cl)c1)CC2 (stereo not given)	0.9%	x	2.6%	-19.9%	x	x	x	x	x
CC(=O)c1cccc(NC(=O)O[C@@H]2CO[C@H]3[C@@H]2OC[C@@H]3NC(=S)Nc2cccc3ccccc23)c1	u	i	u	u	8.91µM*	12.2µM*	17.2µM*	0.4%	13.7µM*
COc1ccccc1CCC(=O)N1CCC2(CC1)N=C(c1cccc(Br)c1)NO2	3.9%	i	u	u	-25.7%	u	u	3.1%	-29.7%
COc1ccc(NC(=O)Cn2c(N(C)Cc3ccccc3)nc(C)cc2=O)cc1Cl	4.4%	i	u	u	11.2µM*	10.9µM*	10.9µM*	-1.7%	9.68µM*
